Bioassay records (PubChem)
HP1b chromo inh – blocks HP1-beta chromodomain binding to methylated histone tails; hit rate 0.56% among 390,000; P83916; Potency, µM (titrated, usually from 114 µM), for the others: at the highest dose activity change, negative = inhibition, actives largely listed as inhibitors; AlphaScreen HP1-beta / biotin-H3K9me3 peptide binding; also: potency is read from the fitted curve at half-maximal effect; nearly all actives have a fitted effect of over 70% in size
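HP1-beta protein (50 nM final) preincubated 30 min at room temperature with biotinylated H3(1-18)K9me3 peptide (50 nM) in PBS pH 7.4, 0.01% Tween-20, then compound added for 30 min. AlphaScreen streptavidin donor/nickel chelate acceptor beads (10 ug/mL final), 30 min dark, luminescence read.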
CtBP-E1A blk – CtBP/E1A binding inhibition; AlphaScreen GST-E1A/His-CtBP binding, 1536-well; stronger effect = lower value; activity change, % (test concentration not listed); hit rate 0.49% among 340,000; AID 651724; in the data active = activity change below about -65%; inconclusive = mostly about -30% to -63%; also: % is scaled to controls: 0 for no effect and ±100 for the full control effect
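AlphaScreen with 125 nM GST-E1A and 125 nM His-CtBP (5X stocks) in Tris pH 8.0, 300 mM NaCl, BSA, Tween 20, TCEP. Compounds preincubated 2 h at 37 deg C, then glutathione donor/nickel acceptor beads added for 1 h at 37 deg C in dark.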
Six1-Eya2 inh – blocks human Six1 binding to Eya2 | Q15475+O00167 | AlphaScreen GST-Six1/His-Eya2 binding, biochemical; stronger effect = lower value | activity change, % (concentration not given with the values) | hit rate 0.56% among 360,000; in the data active = activity change below about -65%; inconclusive = mostly about -30% to -63%; also: % is scaled to controls: 0 for no effect and ±100 for the full control effect
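Compounds are tested against tagged Six1 and Eya2 proteins bridged by glutathione donor and nickel acceptor beads; after a one-hour incubation at 37 °C without light, AlphaScreen emission is recorded.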
TDP1 inh – inhibitors of human tyrosyl-DNA phosphodiesterase TDP1 | Q9NUW8 | hit rate 0.28% among 350,000 | Potency, µM (doses to about 130 µM), inactives show at the highest dose activity change, negative = inhibition, most hits filed as inhibitors | recombinant TDP1, AlphaScreen DNA substrate cleavage; also: potency is read from the fitted curve at half-maximal effect; % is scaled to controls: 0 for no effect and ±100 for the full control effect; nearly all actives have a fitted effect of over 40% in size
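AlphaScreen read-out: signal falls as enzyme removes the 3' tyrosine-FITC from a 5'-biotinylated DNA oligo (15 nM, 5 min, RT). Enzyme was E. coli-made recombinant Tdp1 at 1 nM, exposed to compound for 15 min beforehand; beads 10 ug/ml, 10 min.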
BAZ2B inh – inhibitors of human BAZ2B bromodomain. Q9UIF8. AlphaScreen BAZ2B-H3K14Ac peptide displacement. Potency, µM (top dose mostly 114 µM), without a hit: at the top dose activity change, negative = inhibition, actives largely listed as inhibitors. hit rate 4.4% among 360,000; also: potency is read from the fitted curve at half-maximal effect; % is scaled to controls: 0 for no effect and ±100 for the full control effect; nearly all actives have a fitted effect of over 60% in size
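In this displacement format the biotinylated H3(5-23) peptide acetylated at Lys14 serves as ligand at 50 nM, with BAZ2B at 50 nM in PBS pH 7.4 containing 0.01% Tween-20. Donor and acceptor beads are 10 ug/mL final.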
JMJD2A Tudor – inhibitors of human JMJD2A Tudor domain; Potency, µM (series often up to 114 µM), for the others: at the highest dose activity change, negative = inhibition, usual class: inhibitors; AID 504339; AlphaScreen JMJD2A-Tudor / H3K4me3 peptide binding; O75164; hit rate 4.4% among 390,000; also: potency is read from the fitted curve at half-maximal effect; % is scaled to controls: 0 for no effect and ±100 for the full control effect; nearly all actives have a fitted effect of over 50% in size
An asterisk follows results filed as active; u = inconclusive; x = no result shown; [ ] = dose if it differs, or a comment. Compounds with a hit are over-represented: about 5.3% of the library has one in this group of screens. Unless noted, calls follow the shape of the dose curve; as a rule, active = well fitted inhibition curve with a large enough effect; inconclusive = small, poorly fitted or top-dose-only effect; inactive = no such curve, though single readings can be large or run the other way.

SMILES	HP1b chromo inh	CtBP-E1A blk	Six1-Eya2 inh	TDP1 inh	BAZ2B inh	JMJD2A Tudor
O=C1CC2(CCCCC2)CC(=O)N1CCc1ccccc1	30%[57 µM]	11	10	x	x	24%
Cc1ccc(S(=O)(=O)SCCCSS(=O)(=O)c2ccc(C)cc2)cc1	7.1µM*	8	-5	x	x	2.8µM*
COc1ccc(CNC(=O)CCS(=O)(=O)c2ccc(Br)cc2)cc1	u	8	-16	-12%	50µM*	u
CC(C)(C)c1ccccc1NC(=O)CN1C(=O)NC(Cc2ccccc2)C1=O (stereo unspecified)	20%	6	3	0%	71µM*	-10%
CCCNC(=O)Nc1nc(C(N)c2ccc(OC)cc2)cs1 (stereo unspecified)	x	u	-65*	x	x	x
O=C1CS(=O)(=O)C2(C(=O)N(Cc3cccc(F)c3)c3ccccc32)N1c1ccccc1 (stereo unspecified)	13%	x	x	1%	-4%[57.1 µM]	-20%
O=C(CN1C(=O)S/C(=C\c2ccccn2)C1=O)Nc1ccccc1	29%	8	5	0%	-8%	-5%
O=[S+]([O-])(c1ccc2ncsc2c1)N1CCN([S+](=O)([O-])c2c(F)cccc2F)CC1	x	x	x	x	x	-12%
Cc1cc(C)c(Cn2c3ccccc3c3cnn(CC(=O)NC4CCC(C)CC4)c(=O)c32)c(C)c1 (stereo unspecified)	23%	x	x	0%	5%	-16%
Cc1ccc(N2C(=O)C(CN3CCCCC3)C2c2ccccc2)cc1 (stereo unspecified)	89µM*	0	2	-3%	-7%	-21%
Cc1ccccc1Sc1ncccc1[N+](=O)[O-]	-38%	u	u	x	x	u
COc1ccc(Nc2nc(NC(C)(C)C)nc(N3CCCC3)n2)c(OC)c1	u	u	u	11%	35µM*	28µM*
CCc1ccc(C(=O)c2cn(CC(=O)Nc3ccc4c(c3)OCO4)c3ccc(OC)cc3c2=O)cc1	-10%	x	x	x	79µM*	8.9µM*
CC(C)C(=O)Nc1ccc2nc(SCC(=O)N3CCc4ccccc43)sc2c1	34%	x	x	-4%	-4%	-23%
CCc1ccc(NC(=O)Cn2c(=O)n(Cc3nc(C)no3)c(=O)c3cc4c(cc32)OCO4)cc1	32%	x	x	3%	0%	-10%
O=C1CCCC2=C1C(c1ccncc1)n1c(nc3ccccc31)N2 (stereo unspecified)	-3%	15	0	-1%	8%	56µM*
CC1=Nc2cccc3cccc(c23)N1	u	u	-30	10%	-5%	u
C=CCc1ccccc1OCc1nc2ccccc2n1CC	82%	x	x	-6%	32%	108%
O=C(c1ccccc1)N1CCC(c2nc3ccccc3o2)CC1	53%	x	x	2%	-31%	-3%
CCOc1ccc(NC(=O)CSc2nc(NS(=O)(=O)c3ccc(C)cc3)cc(=O)[nH]2)cc1	18%	1	-16	11%	-7%	-11%
COCCCNCCCCOc1ccccc1-c1ccccc1	u	-1	8	-4%	71µM*	79µM*
Cn1c(=O)n(C)c2cc([N+](=O)[O-])c(N3CCN(C(=O)c4ccccc4Cl)CC3)cc21	11%	6	-24	5%	50µM*	-13%
CC(C)CC(c1nnnn1C1CCCC1)N1CCN(C(=O)c2ccco2)CC1 (stereo unspecified)	17%	-4	12	5%	79µM*	50µM*
O=C(CSc1n[nH]c(-c2ccncc2)n1)NC1CCS(=O)(=O)C1 (stereo unspecified)	49%	3	-1	2%	0%	89µM*
C/C(=N\NC(=O)c1cc(Br)ccc1O)c1ccccn1	39%	-9	-3	4%[56.1 µM]	2%	-30%
